Source: PubChem BioAssay (National Center for Advancing Translational Sciences (NCATS))
Rows were chosen to be rich in hits. Some 19% of all compounds tested hit in one or more screens of this group.
TDP1 block – qHTS Assay for Inhibitors of Tyrosyl-DNA Phosphodiesterase (TDP1); AID 485290, 2010; Tyrosyl-DNA phosphodiesterase 1 (Homo sapiens), Q9NUW8; hit rate 0.28% among 350,000; Potency, µM (highest dose often 130 µM), for the others: at the highest dose activity change, negative = inhibition, actives largely listed as inhibitors; recombinant TDP1, AlphaScreen DNA substrate cleavage; note: potency is the fitted concentration of half-maximal effect; nearly all actives have a fitted effect of over 40% in size
Target sequence (Q9NUW8 whole entry, looked up): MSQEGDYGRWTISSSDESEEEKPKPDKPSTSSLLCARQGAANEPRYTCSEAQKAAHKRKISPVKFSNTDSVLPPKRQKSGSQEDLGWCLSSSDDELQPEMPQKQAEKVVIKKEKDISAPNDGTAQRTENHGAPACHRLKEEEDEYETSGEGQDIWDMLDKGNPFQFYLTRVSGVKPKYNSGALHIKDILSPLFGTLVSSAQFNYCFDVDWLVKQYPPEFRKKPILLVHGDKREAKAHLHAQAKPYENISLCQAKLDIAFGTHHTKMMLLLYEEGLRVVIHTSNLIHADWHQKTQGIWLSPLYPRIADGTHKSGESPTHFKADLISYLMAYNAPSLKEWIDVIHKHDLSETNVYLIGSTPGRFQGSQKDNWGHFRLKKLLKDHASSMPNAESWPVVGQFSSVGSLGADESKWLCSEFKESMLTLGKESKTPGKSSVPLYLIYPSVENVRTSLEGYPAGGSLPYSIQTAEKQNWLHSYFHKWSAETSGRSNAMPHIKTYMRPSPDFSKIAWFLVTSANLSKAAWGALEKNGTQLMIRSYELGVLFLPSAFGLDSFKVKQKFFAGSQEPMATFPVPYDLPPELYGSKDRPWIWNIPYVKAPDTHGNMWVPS
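Recombinant E. coli-expressed Tdp1 (1 nM) preincubated with compound 15 min at RT, then 5'-biotin/3'-phosphotyrosine-FITC DNA substrate (15 nM) added for 5 min. AlphaScreen beads (10 ug/ml) added, 10 min RT; tyrosine-FITC cleavage read as signal loss.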
ELG1 DNA repair – qHTS screen for small molecules that inhibit ELG1-dependent DNA repair in human embryonic kidney (HEK293T) cells expressing luciferase-tagged ELG1; HEK293T ELG1-luciferase reporter, luminescence, 16 h; DNA damage induced by 5-fluorouridine; hit rate 2.3% among 330,000; Potency, µM (series often up to 46.1 µM), for the others: at the highest dose activity change, negative = inhibition, actives largely listed as inhibitors; note: potency is the fitted concentration of half-maximal effect; nearly all actives have a fitted effect of over 55% in size
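In this reporter screen, reduction of luminescence relative to DMSO vehicle indicated activity. Compounds and 5-fluorouridine were added together to 2,000 cells per well, incubated for 16 hr at 37 °C, then developed with ONE-Glo.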
TDP1 cell CPT – qHTS for Inhibitors of human tyrosyl-DNA phosphodiesterase 1 (TDP1): qHTS in cells in presence of CPT | chicken DT40 Tdp1-/-;hTDP1 cells + 20 nM CPT, ATP luminescence, 48 h | Potency, µM (highest dose often 46.2 µM), without a hit: top-dose activity change, negative = growth inhibition, actives largely listed as inhibitors | hit rate 12% among 420,000 | AID 686979, 2013; note: potency is the fitted concentration of half-maximal effect; nearly all actives have a fitted effect of over 55% in size
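Chicken DT40 Tdp1-/- cells complemented with human TDP1, 400 cells/well, exposed to compounds plus 20 nM camptothecin for at least 48 h at 37 C; viability read as ATP content by CellTiter-Glo luminescence.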
IL-1B inflam inh – qHTS for Inhibitors of Inflammasome Signaling: IL-1-beta AlphaLISA Primary Screen; hit rate 4.7% among 360,000; THP-1 LPS/ATP IL-1B secretion, AlphaLISA, 16 h; active compounds read low; AID 743279, 2014; activity change, % at 57.5 µM; in the data active = activity change below about -50%; inconclusive = mostly about -30% to -49%
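Secreted IL-1B measured by AlphaLISA bead assay after 16 h compound exposure of THP-1 cells; compounds (final up to 57.5 uM) added 1 h before LPS (250 ng/mL) and ATP (1.25 mM) stimulation; lower signal means less secretion.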
TDP1 cell noCPT – qHTS for Inhibitors of human tyrosyl-DNA phosphodiesterase 1 (TDP1): qHTS in cells in absence of CPT. DT40 Tdp1-/- hTDP1 cells, no CPT, ATP luminescence, 48 h. Potency, µM (doses to about 46.2 µM), for the others: top-dose activity change, negative = growth inhibition, hits mostly inhibitors. hit rate 15% among 420,000; note: potency is the fitted concentration of half-maximal effect; nearly all actives have a fitted effect of over 55% in size
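Cells were dispensed at 400 per well, compounds added by pin tool, plates incubated ≥48 hr at 37 °C, then CellTiter-Glo added for 30 min at room temperature before luminescence reading. Line: DT40 Tdp1-/- complemented with hTDP1; camptothecin omitted.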
Giardia killer – Small Molecules that selectively kill Giardia lamblia: qHTS. Giardia lamblia trophozoite viability. activity change, % at 7.66 µM, hits read low. hit rate 0.15% among 340,000; in the data active = activity change below about -80%; inconclusive = between about -30% and that limit;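 note: parasites exposed to compound for two days anaerobically before the ATP read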
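Each well holds 100 Giardia trophozoites and compound. After two days (48 hrs) at 37 deg C in anaerobic conditions, ATP is quantified by luminescence.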
* hit, by the source's call; u = inconclusive; x = no result given; [ ] = another dose, or the depositor's remark. Unless noted, calls come from the whole dose curve; as a rule, active = well fitted curve in the direction sought with a large enough effect; inconclusive = small, poorly fitted or top-dose-only effect, or another doubt; inactive = no such curve, though single readings can be large; an effect the other way counts as inactive or inconclusive. % is set by controls: 0 for no effect and ±100 for the full control effect.

SMILES | TDP1 block | ELG1 DNA repair | TDP1 cell CPT | IL-1B inflam inh | TDP1 cell noCPT | Giardia killer
COc1ccc(C(=O)Nc2ccc(-c3cc4ccccc4oc3=O)c(C)c2)cc1OC | 4.0%[12.3 µM] | x | 18.4µM* | x | 16.4µM* | x
CCS(=O)(=O)N1CC(=O)N(c2cc(Cl)ccc2C)C(C)(C(=O)NC2CCCCCC2)C1 (centres undefined) | 6.2% | x | u | x | -26.7% | x
N#C/C(=N\Nc1ccc(S(=O)(=O)N2CCc3ccccc32)cc1)C(N)=S | 11.0% | 6.51µM* | -18.4% | -0.4 | 11.6µM* | -1.3
Cc1onc(-c2ccccc2)c1C(=O)OCCOc1ccc([N+](=O)[O-])cc1[N+](=O)[O-] | x | 14.6µM* | u | -23.7 | 20.6µM* | 3.5
N#C/C(=N\Nc1cccc([N+](=O)[O-])c1)C(=O)c1ccc(Br)cc1 | 11.0% | 1.83µM* | 5.8µM* | -64.0* | 6.51µM* | 5.6
COC(=O)c1cc(OC)c(OC)cc1NC(=S)N1CCN(c2ccccn2)CC1 | -3.7% | u | -20.3% | 39.8 | u | -3.7
CNc1nc(-c2ccccc2C)nc2ccccc12 | x | x | u | x | -19.7% | x
CN(C)c1ccc(/C=C/c2nc3ccccc3s2)c(Cl)c1 | x | x | u | x | 14.1µM* | x
CNc1oc(C)nc1S(=O)(=O)c1ccc(C)cc1 | 6.2% | 0.7% | -0.8% | 9.8 | -15.5% | -1.8
CN(C)CCNC(=O)Cn1ccc2cc(S(=O)(=O)N3CCCCC3)ccc21 | -0.3% | 22.7% | 1.6% | 0.0 | 21.8% | -0.8
Cc1ccc(/C=N/NC(=O)CCn2nc(C)cc2C)c(C)c1 | 5.1% | u | u | -3.8 | u | -17.2
CCCOc1cccc(-c2cc(C(=O)N/N=C/c3ccccn3)c3ccccc3n2)c1 | 4.3% | 11.6% | 11.6µM* | -97.7* | 9.2µM* | -20.2
C=C(C)c1cccc(C(C)(C)NC(=O)N2CCN(C/C=C/c3ccccc3)CC2)c1 | 1.9% | u | 23.1µM* | u | 23.1µM* | 1.5
Cc1c(C(=O)Nc2ccc(S(=O)(=O)Nc3ncccn3)cc2)oc2ccc(F)cc12 | 1.1% | u | -1.8% | -3.7 | -4.0% | -8.3
CC(=O)Oc1ccc(C)cc1 | -2.1% | x | 9.6% | x | -0.2% | x
Cc1c(CC(=O)NCCCC(=O)O)c(=O)oc2cc3c(cc12)CCC(C)(C)O3 | x | u | u | 0.0 | u | -6.3
O=C(C[n+]1ccc2ccccc2c1)c1ccc(O)c(O)c1 | x | x | -4.4% | x | -23.6% | x
CCN1CCN(c2ncnc3scc(-c4ccc(C)c(C)c4)c23)CC1 | 3.3%[0.0935 µM] | u | u | u | 18.4µM* | -3.8
c1ccc(NC2=NCCN2CCC2CCCCC2)cc1 | x | -4.4% | 23.1µM* | 0.0 | u | 17.3
CCOc1ccccc1NC(=O)c1ccc2c(Cl)c3c(nc2c1)CCCC3 | 5.8% | x | u | x | 23.1µM* | x
Cc1nn(C)c(Cl)c1CN1CCOc2ccc(CN3CCC(Oc4cccnc4)CC3)cc2C1 | x | x | 10.3µM* | x | 8.2µM* | x
